Screening results: PubChem BioAssay, NMMLSC
MEKK2 mut-MEK5: MEK5 binding signal on mutant MEKK2 PB1, primary screen, biochemical, multiplex bead flow cytometry, Alexa488-MEK5; Alexa488-MEK5 binding to MEKK2 mutant; percent response, % at 10 µM; hit rate 0.35% among 290,000; AID 1530, 2009; in the data active = percent response above about 24%, passing the limit was not always enough
GRK2 inh: compounds blocking aptamer binding on GRK2 – biochemical, human GRK2, bead flow cytometry, HTS, primary screen | AID 488847, 2010 | inhibition of aptamer binding, % at 10 µM | Beta-adrenergic receptor kinase 1 (Homo sapiens), P25098 | FAM-aptamer displacement from GRK2 | hit rate 0.59% among 330,000;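 active = inhibition of aptamer binding above 40%, roughly 3 SD of noise, on plates passing a quality check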;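 note: median bead fluorescence of bound FAM aptamer so fluorescent compounds give negative values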
Target sequence (P25098 whole entry, looked up): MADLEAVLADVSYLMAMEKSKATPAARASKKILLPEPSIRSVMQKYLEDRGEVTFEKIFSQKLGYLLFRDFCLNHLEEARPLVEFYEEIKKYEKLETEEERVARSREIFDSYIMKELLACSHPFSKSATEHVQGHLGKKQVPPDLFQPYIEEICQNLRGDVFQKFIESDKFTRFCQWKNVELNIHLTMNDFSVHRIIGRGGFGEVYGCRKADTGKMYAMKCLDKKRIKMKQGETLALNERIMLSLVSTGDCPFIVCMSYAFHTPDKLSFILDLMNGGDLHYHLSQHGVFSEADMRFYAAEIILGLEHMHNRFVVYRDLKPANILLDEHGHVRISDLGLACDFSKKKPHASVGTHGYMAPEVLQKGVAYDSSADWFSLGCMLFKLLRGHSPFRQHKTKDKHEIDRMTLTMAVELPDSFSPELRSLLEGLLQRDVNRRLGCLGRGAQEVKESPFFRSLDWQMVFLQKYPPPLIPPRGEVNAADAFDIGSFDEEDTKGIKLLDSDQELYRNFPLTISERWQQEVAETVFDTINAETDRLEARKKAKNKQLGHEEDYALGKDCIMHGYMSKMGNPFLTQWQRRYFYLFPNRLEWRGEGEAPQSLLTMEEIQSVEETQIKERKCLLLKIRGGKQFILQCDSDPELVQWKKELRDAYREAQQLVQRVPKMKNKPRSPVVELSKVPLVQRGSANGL
MEKK3 PB1 HTS: modulators of MEKK3-MEK5 PB1 binding, primary screen, biochemical, wildtype MEKK3, multiplex bead flow cytometry, Alexa488-MEK5; AID 1529, 2009; Mitogen-activated protein kinase kinase kinase 3 (Homo sapiens), Q99759; binding response (% of control), % at 10 µM; bead-based flow cytometry, Alexa488-MEK5 binding to MEKK3; actives lie on both sides; 0 = blocked by unlabeled MEK5, 100 = vehicle; hit rate 1.4% among 290,000;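 active = binding response more than 3 SD above or below the average of its plate-row segment, actives on both sides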;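 note: Alexa488 bead fluorescence after subtracting the streptavidin-only scavenger bead signal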
MEKK2wt PB1 HTS: modulators of MEK5 binding to wildtype MEKK2, primary screen, biochemical, multiplex bead flow cytometry, Alexa488-MEK5. Alexa488-MEK5 binding to MEKK2 WT; actives lie on both sides. binding response (% of control), % at 10 µM. hit rate 1.1% among 290,000. AID 1531, 2009; in the data active = binding response below about 67% or above about 130%
MEKK2wt confirm: modulators of MEK5 binding to wildtype MEKK2, confirmation, biochemical, single concentration, multiplex bead flow cytometry; shares compounds with MEKK3 PB1 HTS; Alexa488-MEK5 binding to MEKK2 WT; actives lie on both sides; binding response (% of control), % at 10 µM; hit rate 2.4% among 5,900; AID 1892, 2009; in the data active = binding response below about 16% or above about 210%; inactive = in between
MEKK2mut-MEK5: mutant MEKK2 PB1-MEK5 binding signal retest – biochemical, single concentration, multiplex bead flow cytometry, confirmation; shares compounds with MEKK3 PB1 HTS; Alexa488-MEK5 binding to MEKK2 mutant; percent response, % at 10 µM; hit rate 2% among 5,900; AID 1893, 2009; in the data active = percent response mostly above about 71%, no sharp cut-off; inactive = mostly below about 38%;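 note: higher means compound restores mutant binding toward wildtype level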
MEKK3-MEK5 inh: MEKK3 wild-type PB1 binding to MEK5, inhibitors, confirmation, biochemical, bead multiplex flow cytometry, single concentration, wildtype. shares compounds with MEKK3 PB1 HTS. Alexa488-MEK5 binding to MEKK3; active compounds read low. binding response (% of control), % at 10 µM. hit rate 1.8% among 5,900. AID 1894, 2009;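 active = binding response below 72% of control, or above a set upper limit, though filed actives all read lower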;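 note: lower values mean stronger disruption of MEK5 binding to MEKK3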
A number is an active result; [ ] = remark or other dose. Only some compounds are listed: those with a hit (about 2.5% of all), similar ones and a draw of the others.

`O=C(NCCCN1CCOCC1)C(=O)N/N=C/c1ccccc1` gave MEKK2 mut-MEK5 inactive, GRK2 inh inactive, MEKK3 PB1 HTS 157.0, MEKK2wt PB1 HTS inactive, MEKK2wt confirm inactive, MEKK2mut-MEK5 inactive and MEKK3-MEK5 inh inactive.
`CC1CC(=O)C2=C(C1)Nc1ccccc1SC2c1ccc(F)cc1` (stereo not drawn) gave MEKK2 mut-MEK5 inactive, GRK2 inh inactive, MEKK3 PB1 HTS 130.0, MEKK2wt PB1 HTS inactive, MEKK2wt confirm inactive, MEKK2mut-MEK5 inactive and MEKK3-MEK5 inh inactive.
`Cc1nc2sccn2c(=O)c1CCN1CCC(=C(c2ccc(F)cc2)c2ccc(F)cc2)CC1` gave MEKK2 mut-MEK5 inactive, GRK2 inh inactive, MEKK3 PB1 HTS inactive, MEKK2wt PB1 HTS 146, MEKK2wt confirm inactive, MEKK2mut-MEK5 inactive and MEKK3-MEK5 inh inactive.
Screening COc1ccc(C2NN=C(c3c[nH]c4ccccc34)C2O)cc1 (stereo not drawn) returned MEKK2 mut-MEK5 213.0, GRK2 inh inactive, MEKK3 PB1 HTS inactive, MEKK2wt PB1 HTS 55.0, MEKK2wt confirm inactive, MEKK2mut-MEK5 inactive and MEKK3-MEK5 inh inactive.
Screening COc1ccc(CNC(=O)C(C)OC(=O)C23CC4CC(CC(O)(C4)C2)C3)cc1 (stereo not drawn) returned MEKK2 mut-MEK5 inactive, GRK2 inh inactive, MEKK3 PB1 HTS inactive and MEKK2wt PB1 HTS inactive.
Screening Nc1nc(NCC2CCCO2)nc(Nc2ccc(F)cc2)c1[N+](=O)[O-] (stereo not drawn) returned MEKK2 mut-MEK5 inactive, GRK2 inh inactive, MEKK3 PB1 HTS 199, MEKK2wt PB1 HTS inactive, MEKK2wt confirm inactive, MEKK2mut-MEK5 inactive and MEKK3-MEK5 inh inactive.
COc1ccc(OCC(=O)N/N=C/C2CC=CCC2)cc1 (stereo not drawn) was read as MEKK2 mut-MEK5 inactive, GRK2 inh inactive, MEKK3 PB1 HTS inactive and MEKK2wt PB1 HTS inactive.
For Cn1c(N)c(C(=O)Nc2ccc(-c3ccccc3)cc2)sc1=S the results were MEKK2 mut-MEK5 inactive, GRK2 inh inactive, MEKK3 PB1 HTS inactive and MEKK2wt PB1 HTS inactive.
For CC(=O)OC1OCCOC1NC(=S)NCc1ccco1 (stereo not drawn) the results were MEKK2 mut-MEK5 inactive, GRK2 inh inactive, MEKK3 PB1 HTS 1.0[inhibitor], MEKK2wt confirm inactive, MEKK2mut-MEK5 inactive and MEKK3-MEK5 inh inactive.
Cc1cc(=O)oc2cc(OC(C)C(=O)NC3CCCC3)ccc12 (stereo not drawn) was read as MEKK2 mut-MEK5 inactive, GRK2 inh inactive, MEKK3 PB1 HTS inactive and MEKK2wt PB1 HTS inactive.
For O=c1[nH]c(SCc2nc3ccccc3c(=O)n2-c2ccccc2C(F)(F)F)nc2ccccc12 the results were MEKK2 mut-MEK5 inactive, GRK2 inh inactive, MEKK3 PB1 HTS 67[inhibitor], MEKK2wt PB1 HTS inactive, MEKK2wt confirm inactive, MEKK2mut-MEK5 inactive and MEKK3-MEK5 inh inactive.
CC(=O)c1cc(-c2ccccc2)n(CCC(=O)NC(C)(C)C)c1C was read as MEKK2 mut-MEK5 inactive, GRK2 inh inactive, MEKK3 PB1 HTS 25.0[inhibitor], MEKK2wt PB1 HTS 36.0[inhibitor], MEKK2wt confirm inactive, MEKK2mut-MEK5 inactive and MEKK3-MEK5 inh inactive.
Screening CC1CCCC(NC(=O)CCNC(=O)c2ccc(Br)cc2)C1C (stereo not drawn) returned GRK2 inh inactive.
Screening O=C(CC(Nc1cccc(Cl)c1Cl)C(=O)O)c1ccccc1 (stereo not drawn) returned MEKK2 mut-MEK5 inactive, GRK2 inh inactive, MEKK3 PB1 HTS inactive and MEKK2wt PB1 HTS inactive.
Screening Cc1cc(-c2cc(N)n(-c3ccccc3)n2)c(C)n1C1CCCC1 returned MEKK2 mut-MEK5 inactive, GRK2 inh inactive, MEKK3 PB1 HTS inactive, MEKK2wt PB1 HTS -5.0[inhibitor], MEKK2wt confirm inactive, MEKK2mut-MEK5 inactive and MEKK3-MEK5 inh inactive.
Screening CC(C)C(=O)NC(c1ccco1)c1c(O)ccc2ccccc12 (stereo not drawn) returned MEKK2 mut-MEK5 inactive, GRK2 inh inactive, MEKK3 PB1 HTS inactive and MEKK2wt PB1 HTS inactive.
Nc1nc(N2CCOCC2)n[nH]1 was read as MEKK2 mut-MEK5 inactive, MEKK3 PB1 HTS inactive and MEKK2wt PB1 HTS inactive.
For COC(=O)c1ccc(COC(=O)CNC(=O)c2ccco2)cc1 the results were MEKK2 mut-MEK5 inactive, GRK2 inh inactive, MEKK3 PB1 HTS inactive and MEKK2wt PB1 HTS inactive.
NNC(=O)c1cc2c(s1)-c1cc(Cl)ccc1SC2 was read as MEKK2 mut-MEK5 inactive, GRK2 inh inactive, MEKK3 PB1 HTS inactive and MEKK2wt PB1 HTS inactive.
O=C(NCCCN1CCCC1)c1ccc2c(c1)N(Cc1cccc(Cl)c1)C(=O)c1ccccc1S2=O (stereo not drawn) was read as MEKK2 mut-MEK5 inactive, GRK2 inh inactive, MEKK3 PB1 HTS inactive and MEKK2wt PB1 HTS inactive.
Cc1ccc(C(=O)NCCN2C3=NC[C@H](C(C)C)N3C[C@H]2Cc2ccc(O)cc2)cc1Br was read as MEKK2 mut-MEK5 inactive, GRK2 inh inactive, MEKK3 PB1 HTS inactive, MEKK2wt PB1 HTS 145, MEKK2wt confirm inactive, MEKK2mut-MEK5 inactive and MEKK3-MEK5 inh inactive.
For COc1ccc(CCN2CCC(Nc3nc4ccccc4n3Cc3ccc(F)cc3)CC2)cc1 the results were MEKK2 mut-MEK5 38, GRK2 inh inactive, MEKK3 PB1 HTS inactive, MEKK2wt PB1 HTS 150, MEKK2wt confirm inactive, MEKK2mut-MEK5 inactive and MEKK3-MEK5 inh inactive.
CCCn1c(C)cc(C(=O)COC(=O)c2ccc[nH]c2=O)c1C was read as MEKK2 mut-MEK5 inactive, GRK2 inh inactive, MEKK3 PB1 HTS 130.0, MEKK2wt PB1 HTS inactive, MEKK2wt confirm inactive, MEKK2mut-MEK5 inactive and MEKK3-MEK5 inh inactive.
CC(=O)N1N=C(c2ccco2)CC1c1cc2ccc(C)cc2nc1Cl (stereo not drawn) was read as MEKK2 mut-MEK5 inactive, GRK2 inh inactive, MEKK3 PB1 HTS inactive and MEKK2wt PB1 HTS inactive.
For Cc1ccc(C(C)C)c(OCCNCc2ccccc2)c1 the results were MEKK2 mut-MEK5 inactive, GRK2 inh inactive, MEKK3 PB1 HTS inactive, MEKK2wt PB1 HTS 134.0, MEKK2wt confirm inactive, MEKK2mut-MEK5 inactive and MEKK3-MEK5 inh inactive.
For CCSc1ccccc1C(=O)NCc1ccc2c(c1)OCO2 the results were MEKK2 mut-MEK5 inactive, GRK2 inh inactive, MEKK3 PB1 HTS inactive and MEKK2wt PB1 HTS inactive.
